Experimental data as given in PubChem BioAssay AID687001 (Broad Institute, 2013).
Entries with a potency or affinity are not part of this list.

The molecules below were run against Protein S100-A4 (Homo sapiens) (UniProt P26447) (assay: human S100A4 peptide interaction inhibition curves – biochemical, fluorescence polarization, cherry-picked hits, dose response (AID 687001;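 note: 0% = DMSO neutral control wells and -100% = TFP positive control wells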)). Settings: FP, S100A4/TAMRA-myosin IIA peptide binding; series mostly up to 11 µM; activity change, negative = inhibition: at the top concentration;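 active = signal-lowering compounds whose fitted half-maximal concentration is at or below twice the top tested dose in every run; inconclusive = runs disagree, flat 30 to 70% inhibition, or poor curve fit; inactive = the rest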.
Protein S100-A4 (Homo sapiens), sequence (P26447 whole entry, looked up): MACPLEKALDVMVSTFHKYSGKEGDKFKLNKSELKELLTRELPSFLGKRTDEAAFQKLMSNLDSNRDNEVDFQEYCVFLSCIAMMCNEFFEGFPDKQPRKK

Activity change, negative = inhibition, inactive:
COc1ccc(CN2CC3(CN(C(=O)c4ccccc4)C3)c3c([nH]c4cc(OC)ccc34)[C@H]2CO)cc1 16.1%
CO[C@H]1CN(C)C(=O)c2cc(NC(=O)Nc3ccc4c(c3)OCO4)ccc2OC[C@@H](C)NC[C@@H]1C 1.91%
CC(C)CC#Cc1ccc2c(c1)O[C@@H](CN(C)C(=O)Nc1ccccc1)[C@@H](C)CN([C@H](C)CO)S2(=O)=O 9.65%
CCCCCC(=O)Nc1cc(S(=O)(=O)N2CCOCC2)ccc1N1CCCCC1 0.68%
O=C(NCCOc1ccccc1)C1CCC(=O)N(CCCN2CCOCC2)C1 (centres undefined) -3.56%
COc1cccc(S(=O)(=O)N2CC[C@@H]3[C@@H](CO)Nc4ccc(C#Cc5ccccc5)cc4[C@@H]32)c1 25.1%
COc1cccc(-c2nnc(NC(=O)CCS(=O)(=O)c3ccc(F)cc3)o2)c1 -2.79%
CCc1noc(C)c1C(=O)Nc1nc(-c2ccc(OC)cc2OC)cs1 15.2%
C[C@@H]1CCCCO[C@@H](CN(C)S(=O)(=O)c2cn(C)cn2)[C@@H](C)CN([C@H](C)CO)C(=O)c2cc(NS(=O)(=O)c3ccc(Cl)cc3)ccc2O1 5.4%
O=[N+]([O-])c1ccccc1CN1CCN(S(=O)(=O)Cc2ccccc2)CC1 2.44%
COc1ccc(OCC(=O)N2CCN(S(=O)(=O)c3ccc(Cl)s3)CC2)cc1 -2.66%
CCCCCN(C(=O)CCC(=O)OCC(=O)Nc1cccc(SC)c1)c1c(N)n(CCCC)c(=O)[nH]c1=O -0.499%
CN(C(=O)c1ccc(Br)o1)C1CCCCC1 1.27%
CN1CCN(C(CNC(=O)C(=O)Nc2ccc3c(c2)OCO3)c2ccc(F)cc2)CC1 (centres undefined) -4.66%
